# From PubChem BioAssay
# NPSR antagonist – qHTS Assay for Antagonists of the Neuropeptide S Receptor: cAMP Signal Transduction | CHO-NPSR cells, cAMP TR-FRET, antagonist mode | Potency, µM (highest dose often 38.3 µM), for the others: top-dose activity change, negative = inhibition, most hits filed as inhibitors | 220,000 tested, 1% active; further: potency means the concentration at half of the fitted maximal effect; nearly all actives have a fitted effect of over 50% in size
# Target sequence (Q6W5P4 whole entry, looked up): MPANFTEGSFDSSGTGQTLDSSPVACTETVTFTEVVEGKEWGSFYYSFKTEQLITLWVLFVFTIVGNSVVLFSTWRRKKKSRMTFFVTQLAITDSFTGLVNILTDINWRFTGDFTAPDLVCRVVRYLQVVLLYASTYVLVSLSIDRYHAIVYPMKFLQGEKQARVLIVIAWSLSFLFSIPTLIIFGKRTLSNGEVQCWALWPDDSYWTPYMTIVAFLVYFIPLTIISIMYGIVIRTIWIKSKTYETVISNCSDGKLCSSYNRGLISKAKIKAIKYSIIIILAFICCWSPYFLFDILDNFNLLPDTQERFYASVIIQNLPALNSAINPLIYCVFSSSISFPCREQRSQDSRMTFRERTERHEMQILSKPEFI
# IMPase inh – qHTS Assay for Identifying the Cell-Membrane Permeable IMPase Inhibitors; Inositol monophosphatase 1 (Rattus norvegicus), P97697; CHO-M1 cells, IP1 accumulation, HTRF TR-FRET ratio; inhibition (IP1 accumulation), % at 46.1 µM; 120,000 tested, under 10 active; AID 901, 2007; active means well fitted curve in the direction sought with a large enough effect in the signal ratio, not every such curve was filed as active; inconclusive means small, poorly fitted or top-dose-only effect, or a change in a side signal; inactive means no such curve, though single readings can be large or run the other way; the % refers to the signal ratio;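 further: cells stimulated with carbachol in lithium chloride buffer; plate controls were DMSO basal wells for no effect and reference inhibitor wells for full effect; higher means more IMPase inhibition seen as more IP1 and lower FRET ratio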
# Target sequence (P97697 whole entry, looked up): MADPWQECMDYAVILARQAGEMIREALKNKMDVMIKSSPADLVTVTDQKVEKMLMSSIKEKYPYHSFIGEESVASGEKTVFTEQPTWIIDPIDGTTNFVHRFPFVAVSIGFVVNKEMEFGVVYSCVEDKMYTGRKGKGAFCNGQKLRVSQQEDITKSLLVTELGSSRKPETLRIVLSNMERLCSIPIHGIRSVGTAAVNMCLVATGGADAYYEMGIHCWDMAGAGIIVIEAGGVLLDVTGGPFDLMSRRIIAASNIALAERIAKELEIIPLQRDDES
#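 CHO-M1, 2000 cells/well, cultured 16–30 h; cpd up to 46 uM; carbachol (50 uM solution, stimulation buffer w/ 50 mM LiCl, pH 7.4), 30 min 37C; IP-One TR-FRET, 10 min RT; Ex 320/Em 665, 620; Hill-fit AC50.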
# IMPase Li inh – qHTS Assay for Identifying the Cell-Membrane Permeable IMPase Inhibitors: Potentiation with Lithium; CHO-M1 cells, IP1 TR-FRET (IP-One), carbachol + lithium; Potency, µM (highest dose often 59.4 µM), without a hit: at the highest dose activity, negative = IMPase inhibition, actives largely listed as inhibitors; 210,000 tested, 0.35% active;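 further: IP1 builds up when IMPase is blocked and the TR-FRET signal falls; potency means the concentration at half of the fitted maximal effect; plate controls were basal vehicle for no effect and high inhibitor control for full effect; nearly all actives have a fitted effect of over 50% in size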
#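 Concentration–response in CHO-M1 cells, lithium-potentiated; 30 min at 37C. IP1 detected by competitive TR-FRET after 10 min lysis at RT. Hill-fitted AC50.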
# * hit, by the source's call; u = inconclusive; x = no result given; [ ] = another dose, or the depositor's remark. The sample as a whole holds a higher share of hits than the screen did. Unless noted, the call rests on the fitted dose curve; in most records, active means well fitted curve in the direction sought with a large enough effect; inconclusive means small, poorly fitted or top-dose-only effect, or another doubt; inactive means no such curve, though single readings can be large; an effect the other way counts as inactive or inconclusive. Unless noted, on the % scale 0 is the no-effect control and ±100 the full control effect.
SMILES,NPSR antagonist,IMPase inh,IMPase Li inh
Oc1c(CN2CCN(c3ccccc3)CC2)cc(Br)c2cccnc12,7.94µM*,x,-2.5%
CC1=C/C(=N\OS(=O)(=O)c2ccccc2)C(C(C)C)=CC1=O,10µM*,x,24.5%
O=C(Nc1nc(-c2ccccc2)c(C(=O)c2ccccc2)s1)c1ccc(S(=O)(=O)N2CCCC2)cc1,6.31µM*,-3.1,-10.0%
CNC(=O)c1sc2nc(-c3ccc(OC)cc3)cn2c1C,-21.2%[46.1 µM],2.0,-16.9%[38.3 µM]
O=C(c1cccc(F)c1)N1CCC[C@@]2(CCN(c3ccccc3)C2)C1,x,x,37.5%
O=C(O)CC[C@@H](C(=O)O)N1C(=O)[C@@H]2[C@@H]3CC[C@H](C3)[C@@H]2C1=O,x,x,-3.3%
COc1cccc2sc(Nc3nc(-c4ccccn4)cs3)nc12,1µM*,-11.7,x
CC(=O)Nc1cnc2ccccc2n1,3.9%[46.1 µM],-1.6,19.2%[38.3 µM]
O=C(CCS(=O)(=O)c1cc(Br)cc2c1N(C(=O)C1CC1)CC2)NCc1ccccc1Cl,x,0.8,x
CC1=CC(=O)c2ccccc2C1=O,8.4%,20.2[20.6 µM],34.9%
COc1ccc(CC(=O)OCc2cc3cccc(C)c3[nH]c2=O)cc1,-9.2%[46.1 µM],0.0,u
COc1ccc([C@H]2[C@H](C(=O)OC(C)(C)C)N3N=Cc4ccccc4C3C23C(=O)c2ccccc2C3=O)cc1OC (some centres undefined),7.94µM*,x,5.9%
CC(C)C[C@H](NC(=O)c1nc[nH]c1C(=O)NCCCCCNC(=O)OC(C)(C)C)C(=O)OC(C)(C)C,u,x,18.1%
C/C(=N/O)c1ccc2cc(Br)c3ccccc3c2c1,x,x,-2.0%
COc1ccc(-c2[nH]nc3c2C(c2ccccc2OC(=O)N2CCOCC2)C(C#N)=C(N)O3)cc1 (centres undefined),-15.2%[46.1 µM],13.5,-7.7%[38.3 µM]
N#Cc1ccc(Cl)cc1NC(=O)CSc1nc2nc(-c3cccs3)cc(C(F)(F)F)c2c(=O)[nH]1,6.4%,x,x
O=C(O)CCCN1C(=O)/C(=C\c2ccco2)SC1=S,32.7%,x,6.3%
C/C(=N\Nc1ccc(Cl)c(C(=O)O)c1)c1ccccn1,10.5%,x,x
CCOC(=O)c1sc2nc(NC(=O)C3CC3)sc2c1C,-2.6%[46.1 µM],-0.7,12.6µM*
Cc1nc(N2CCOCC2)c2nc(-c3ccccc3)n(CC(C)(C)CN(C)C)c2n1,x,x,-6.8%
C=C(C(=O)c1ccccc1)C(C)C(=C)C(=O)c1ccccc1,10µM*,7.2,5.3%
COc1ccccc1N1CCN(Cc2ccc(OC)c(OC)c2OC)CC1,5.5%[46.1 µM],4.7,-6.4%[38.3 µM]
COC(=O)CSc1ncnc2c1sc1nc(-c3ccco3)c3c(c12)CC(C)(C)OC3,-1.5%[46.1 µM],-4.0,4.9%[38.3 µM]
Cc1cc2cc(C(c3nnnn3C(C)(C)C)N(Cc3ccco3)CC3CCCO3)c(=O)[nH]c2cc1C (centres undefined),u,7.2,-1.3%[38.3 µM]
CCOC(=O)C1CCN(Cc2ccc(O)c3ncccc23)CC1,2.51µM*,22.5,0.4%[38.3 µM]
SMILES,NPSR antagonist,IMPase inh,IMPase Li inh
Cc1ccc(N(C(=O)c2cccc(C)c2)S(=O)(=O)c2ccc(Cl)cc2)cc1,x,4.0,x
Cn1c(=O)c2c(nc(N3CCOCC3)n2Cc2cccc(Br)c2)n(C)c1=O,x,8.5,x
COc1ccccc1C1CN(c2ccc(F)cc2F)N=C1c1cccs1 (centres undefined),-10.4%[46.1 µM],-26.2,14.1µM*
CCCCCCCC1=Cc2ccccc2C(C(C(=O)OC)C(=O)OC)N1C(=O)OC (centres undefined),x,x,8.7%
Cc1ccc(NS(=O)(=O)c2cccc(C(=O)NCC(c3cccs3)N(C)C)c2)cc1 (centres undefined),-36.6%,x,10.5%
CCOC(=O)Cn1c(=S)[nH]c2c(oc3ccc(Cl)cc32)c1=O,u,u,8.91µM*
N#Cc1ccc(CSc2nnc(NC(=O)c3ccc4ncsc4c3)s2)cc1,u,x,7.94µM*
COC(=O)c1c(Cl)c2n3ccccc3c(C)c(-c3ccccc3)c-2c1C(=O)OC,6.4%,x,10µM*
Cc1ccc(S(=O)(=O)/N=C2/C=C(Sc3ncn[nH]3)C(=O)c3ccccc32)cc1,10µM*,x,28.1%
COc1ccc(/C=C/C(=O)NC(=S)Nc2ccc(S(=O)(=O)Nc3ccc(OC)nn3)cc2)cc1,-58.1%,x,12.2%
O=C(Nc1ccc(OCC(F)(F)C(F)F)cc1)c1ccncc1,25.6%,x,8.4%
CCOC(=O)c1sc(=NC(=O)c2ccc(Cl)s2)n(C)c1C,-51.9%,x,-3.0%
CCCC(=O)N1c2ccccc2C(=C2SC(C(=O)OC)=C(C(=O)OC)S2)C(=S)C1(C)C,-55.1%,-1.4,28.0%
COc1ccc(-n2c(=O)/c(=C\c3cccs3)s/c2=C(/C#N)C(=O)N2CCN(C)CC2)cc1,-24.2%,x,-5.2%
CCOC(=O)CSc1nc2sc(C)c(C)c2c(=O)[nH]1,18.5%[46.1 µM],8.4,-29.9%[38.3 µM]
NSc1nc(N)c2nc(-c3ccccc3)c(-c3ccccc3)nc2n1,-30.4%,x,6.3%
O=c1[nH]c(SCc2nc3ccccc3n2Cc2ccccc2)nc2ccccc12,-2.8%[46.1 µM],16.8,7.94µM*
N/N=C1/CC(=O)NC(=O)N1,x,x,-4.9%
CN(C)S(=O)(=O)N(CC(=O)NCCSCc1c(F)cccc1Cl)c1ccccc1,x,-1.0,x
OC[C@@H]1O[C@@H](n2cnc3c(N[C@@H]4C[C@@H]5CC[C@H]4C5)ncnc32)[C@@H](O)[C@H]1O,x,2.6,x
O=c1c(-c2ccccc2)nc2cnc(N3CCOCC3)nc2n1CCc1ccccc1,x,x,-13.9%
CC#C[C@]1(O)CC[C@H]2[C@@H]3CCC4=CC(=O)CCC4=C3[C@@H](c3ccc(N(C)C)cc3)C[C@@]21C,12.6µM*,x,11.7%
CC(=O)c1sc2nc(-c3ccc(C)cc3)c3c(c2c1N)CCCC3,-33.6%,x,-13.3%
COc1ccc(C(CC(=O)O)NC(=O)c2sc3ccccc3c2Cl)cc1 (centres undefined),u,u,5.62µM*
CN(C)c1ccc(-c2nnn(CC(=O)Nc3ccccc3N3CCOCC3)n2)cc1,u,2.2,7.5%[38.3 µM]
SMILES,NPSR antagonist,IMPase inh,IMPase Li inh
O=C(COC(=O)CSc1ccc2ccccc2c1)NC1CC1,14.5%[46.1 µM],-20.3,x
COc1nc(-c2ccccc2)ccc1-c1noc(-c2ccccc2F)n1,9.0%[46.1 µM],-3.0,-22.3%[38.3 µM]
CCOC(=O)/C(=C\c1ccc(Cl)cc1)c1nc2sc(C)c(C)c2c(=O)[nH]1,7.94µM*,x,14.6%
O=C(COc1ccc(Cl)cc1)NCc1nnc(SCC(=O)NC2CCCCC2)o1,-25.9%[46.1 µM],-2.0,11.2µM*
O=C(Nc1cccc(-c2nc3ncccc3o2)c1)c1sc2ccccc2c1Cl,-3.0%[46.1 µM],-7.5,-11.3%[38.3 µM]
Cn1c(N)c(Sc2ccc(F)cc2)c(=O)n(C)c1=O,4.4%,x,-0.5%
O=C(O)[C@H](C1NCCS1)N1Cc2ccccc2C1 (some centres undefined),x,x,-6.7%
NC[C@@H]1O[C@@H](O[C@H]2[C@@H](O)[C@H](O[C@@H]3[C@H](O)[C@H](N)C[C@H](N)[C@H]3O[C@@H]3O[C@@H](CO)[C@H](O)[C@H](O)[C@@H]3N)O[C@H]2CO)[C@H](N)[C@H](O)[C@@H]1O,x,-0.3,x
C=CC[C@@H]1[C@H](O)CC[C@@]2(C)[C@H]1CC[C@@H]1[C@@H]2CC[C@]2(C)C([C@H](C)CCCC(C)C)CC[C@@H]12 (some centres undefined),x,x,3.6%
COc1cc2oc(=O)c3c(c2cc1OCC(=O)c1c(C)n(C)c2ccccc12)CCCC3,-51.1%,x,10µM*
O=C1C=C(Nc2ccccc2)c2ccccc2C1=O,10µM*,x,23.9%
